Results from the supplement of paper PMC10849652.
Targets with a hit are over-represented here; the source holds about 7,900 in all. About 0.6% of all pairs of compound and target were hits.

Columns and labels:
Assay in all cases: log2 fold change, soluble protein after heating vs DMSO (PISA); higher = thermal stabilisation; K562 cells, 10 uM, 30 min; active = over 0.2 and 3.5 SD of the protein, either way, in both replicates (recomputed)
[1] = compound: CC[C@@H]1C(=O)N(C)c2cnc(Nc3ccc(C(=O)NC4CCN(C)CC4)cc3OC)nc2N1C1CCCC1
Method in brief: (§1)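 Values are thermal stability changes relative to control samples and are taken from duplicates. They are stated as log2 fold changes. Before quantification by TMTpro 16plex LC-MS/MS with equalised channel sums, K562 cells at 2×10^6 cells/mL were treated with 10 μM compound for 30 min, heated in aliquots for 3 min across 48°C-58°C, pooled, extracted in PBS with 0.5% NP-40 at 4°C, and centrifuged at 21,000xg for 90 min to give the soluble supernatant.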

volasertib = compound: CC[C@@H]1C(=O)N(C)c2cnc(Nc3ccc(C(=O)N[C@H]4CC[C@H](N5CCN(CC6CC6)CC5)CC4)cc3OC)nc2N1C(C)C [volasertib]
Method in brief: as §1

[2] = compound: CC[C@H](C)N1C=C(C2=C(C=C(C=C21)C3=CN=C(C=C3)N4CCNCC4)C(=O)NCC5=C(C=C(NC5=O)C)C)C
Method in brief: as §1

epoxomicin = compound: CC[C@H](C)[C@@H](C(=O)N[C@@H]([C@@H](C)O)C(=O)N[C@@H](CC(C)C)C(=O)[C@]1(CO1)C)NC(=O)[C@H]([C@@H](C)CC)N(C)C(=O)C [epoxomicin]
Method in brief: as §1

[3] = compound: CCn1c(C(=O)N(C2CC2)C2CC2)cc2c3c(ncn3C)c(Nc3cc(C)n(C)n3)nc21
Method in brief: as §1

[4] = compound: CCn1cc(-c2ccnc3[nH]c(-c4cccc(CN(C)C)c4)cc23)c(-c2ccc(NC(=O)N(C)C)cc2)n1
Method in brief: as §1

[5] = compound: CN(C)CC(=O)Nc1ccc2[nH]c(=O)c3ccccc3c2c1
Method in brief: as §1

rosiglitazone = compound: CN(CCOC1=CC=C(C=C1)C[C@H]2C(=O)NC(=O)S2)C3=CC=CC=N3 (racemic) [rosiglitazone]
Method in brief: as §1

[6] = compound: CN1C2=C(C3=C1C(=O)N(N=C3)CC4=CC(=CC=C4)N)SC(=C2)S(=O)C
Method in brief: as §1

[7] = compound: CN1CCC(CNc2ccc3ncc(-c4cccc(OC(F)(F)F)c4)n3n2)CC1
Method in brief: as §1

Measured: log2 fold change

DNAJC19 (UniProt Q96DA6)
inactive: [1] -0.094 | volasertib -0.042 | [2] -0.014 | epoxomicin -0.015 | [3] 0.04 | [4] -0.022 | [5] 0.002 | rosiglitazone -0.01 | [6] -0.05 | [7] -0.148

DYNC1LI2 (UniProt O43237)
Chain of UniProt O43237 (O43237 whole entry, looked up): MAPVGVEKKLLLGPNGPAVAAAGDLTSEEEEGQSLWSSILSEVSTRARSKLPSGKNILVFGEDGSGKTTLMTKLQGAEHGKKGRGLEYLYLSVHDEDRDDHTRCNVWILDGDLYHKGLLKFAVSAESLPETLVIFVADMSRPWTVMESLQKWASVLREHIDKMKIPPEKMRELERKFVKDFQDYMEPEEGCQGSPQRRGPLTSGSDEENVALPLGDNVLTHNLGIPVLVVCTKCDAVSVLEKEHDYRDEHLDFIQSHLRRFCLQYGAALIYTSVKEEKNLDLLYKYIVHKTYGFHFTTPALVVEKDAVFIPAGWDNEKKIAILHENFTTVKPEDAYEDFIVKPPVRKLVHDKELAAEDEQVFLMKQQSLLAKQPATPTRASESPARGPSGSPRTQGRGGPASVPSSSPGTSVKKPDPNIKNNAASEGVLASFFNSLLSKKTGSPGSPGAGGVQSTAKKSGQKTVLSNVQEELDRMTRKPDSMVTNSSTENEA
inactive: [1] 0.324 | volasertib -0.021 | [2] -0.181 | epoxomicin -0.072 | [3] -0.085 | [4] -0.041 | [5] 0.024 | rosiglitazone 0.052 | [6] -0.007 | [7] 0.101

CTSV (UniProt O60911)
active: [1] -0.719 | volasertib -0.993 | [7] -1.29
inactive: [2] -0.054 | epoxomicin -0.007 | [3] 0.033 | [4] 0.084 | [5] 0.012 | rosiglitazone -0.013 | [6] -0.081

DUS2 (UniProt Q9NX74)
Chain of UniProt Q9NX74 (Q9NX74 whole entry, looked up): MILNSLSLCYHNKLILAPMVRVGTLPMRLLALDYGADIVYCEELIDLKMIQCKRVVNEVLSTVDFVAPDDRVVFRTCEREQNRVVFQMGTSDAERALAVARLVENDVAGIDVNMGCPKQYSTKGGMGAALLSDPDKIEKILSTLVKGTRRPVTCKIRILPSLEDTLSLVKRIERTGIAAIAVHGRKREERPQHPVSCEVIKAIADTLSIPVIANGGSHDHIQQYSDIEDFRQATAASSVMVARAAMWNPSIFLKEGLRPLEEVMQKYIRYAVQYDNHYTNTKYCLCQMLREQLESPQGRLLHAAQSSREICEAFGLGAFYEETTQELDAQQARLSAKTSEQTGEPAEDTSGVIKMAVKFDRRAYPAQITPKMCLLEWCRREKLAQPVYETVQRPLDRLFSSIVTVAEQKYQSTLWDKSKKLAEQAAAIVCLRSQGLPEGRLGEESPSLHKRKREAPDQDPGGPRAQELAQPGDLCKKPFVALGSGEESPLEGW
inactive: [1] -0.052 | volasertib -0.242 | [2] 0.037 | epoxomicin 0.059 | [3] -0.059 | [4] -0.029 | [5] 0.055 | rosiglitazone 0.063 | [6] 0.115 | [7] -0.02

CUTA isoform 2 (UniProt O60888)
inactive: [1] 0.063 | volasertib -0.057 | [2] -0.033 | epoxomicin 0.125 | [3] 0.03 | [4] -0.109 | [5] 0.175 | rosiglitazone -0.13 | [6] 0.164 | [7] -0.027

DBN1 isoform 3 (UniProt Q16643)
inactive: [1] 0.026 | volasertib -0.189 | [2] 0.089 | epoxomicin -0.014 | [3] 0.017 | [4] 0.087 | [5] -0.047 | rosiglitazone -0.021 | [6] 0.05 | [7] -0.011

DEGS1 (UniProt O15121)
inactive: [1] 0.061 | volasertib -0.02 | [2] 0.012 | epoxomicin -0.037 | [3] -0.028 | [4] -0.168 | [5] 0.068 | rosiglitazone -0.041 | [6] -0.1 | [7] 0.019

DBT (UniProt P11182)
inactive: [1] 0.068 | volasertib 0.009 | [2] -0.01 | epoxomicin -0.022 | [3] -0.018 | [4] -0.001 | [5] -0.14 | rosiglitazone -0.025 | [6] 0.015 | [7] 0.045

DHX40 (UniProt Q8IX18)
Chain of UniProt Q8IX18 (Q8IX18 whole entry, looked up): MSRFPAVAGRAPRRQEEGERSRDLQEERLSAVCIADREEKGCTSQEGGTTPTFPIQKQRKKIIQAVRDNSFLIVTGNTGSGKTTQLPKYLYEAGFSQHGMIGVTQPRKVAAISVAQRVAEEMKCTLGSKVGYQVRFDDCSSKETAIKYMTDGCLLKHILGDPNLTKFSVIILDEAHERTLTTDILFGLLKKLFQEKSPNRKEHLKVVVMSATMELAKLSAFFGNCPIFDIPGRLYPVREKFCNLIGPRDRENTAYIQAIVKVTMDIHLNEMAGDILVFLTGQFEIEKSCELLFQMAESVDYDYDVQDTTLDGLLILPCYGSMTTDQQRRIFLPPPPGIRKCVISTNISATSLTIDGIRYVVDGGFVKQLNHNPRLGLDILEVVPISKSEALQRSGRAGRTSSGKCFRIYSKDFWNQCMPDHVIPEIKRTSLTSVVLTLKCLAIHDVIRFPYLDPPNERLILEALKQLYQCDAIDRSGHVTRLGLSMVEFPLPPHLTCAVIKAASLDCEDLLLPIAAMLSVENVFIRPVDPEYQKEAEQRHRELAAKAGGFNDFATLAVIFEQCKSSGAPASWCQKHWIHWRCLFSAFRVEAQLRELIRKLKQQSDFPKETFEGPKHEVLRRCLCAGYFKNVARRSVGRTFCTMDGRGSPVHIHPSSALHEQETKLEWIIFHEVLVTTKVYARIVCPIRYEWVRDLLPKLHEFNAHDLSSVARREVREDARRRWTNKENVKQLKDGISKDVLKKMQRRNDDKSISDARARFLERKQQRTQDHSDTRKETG
inactive: [1] -0.006 | volasertib -0.236 | [2] 0.188 | epoxomicin -0.037 | [3] -0.074 | [4] -0.013 | [5] 0.026 | rosiglitazone 0.166 | [6] -0.076 | [7] -0.029

CUX1 isoform 3 (UniProt P39880)
inactive: [1] 0.008 | volasertib -0.153 | [2] 0.036 | epoxomicin 0.027 | [3] -0.041 | [4] -0.008 | [5] -0.019 | rosiglitazone 0.125 | [6] 0.004 | [7] -0.123

DDOST (UniProt P39656)
inactive: [1] 0.006 | volasertib -0.102 | [2] -0.014 | epoxomicin -0.014 | [3] 0.015 | [4] 0.052 | [5] -0.031 | rosiglitazone -0.007 | [6] 0.019 | [7] 0.089

DHRS1 (UniProt Q96LJ7)
inactive: [1] 0.164 | volasertib 0.302 | [2] 0.039 | epoxomicin -0.062 | [3] 0.034 | [4] -0.098 | [5] -0.048 | rosiglitazone -0.022 | [6] -0.051 | [7] 0.065

CUEDC2 (UniProt Q9H467)
inactive: [1] -0.044 | volasertib -0.133 | [2] 0.033 | epoxomicin 0.118 | [3] -0.01 | [4] -0.001 | [5] -0.01 | rosiglitazone 0.105 | [6] -0.038 | [7] -0.067

DNAJB1 (UniProt P25685)
inactive: [1] 0.011 | [2] 0.064 | epoxomicin -0.041 | [3] -0.022 | [4] -0.026 | [5] -0.01 | rosiglitazone 0.02 | [6] -0.064 | [7] -0.042
active: volasertib -0.222

DFFB (UniProt O76075)
inactive: [1] 0.049 | volasertib 0.036 | [2] 0.104 | epoxomicin 0.039 | [3] -0.057 | [4] 0.028 | [5] -0.036 | rosiglitazone 0 | [6] -0.074 | [7] -0.01

DCTPP1 (UniProt Q9H773)
inactive: [1] 0.007 | volasertib -0.016 | [2] -0.059 | epoxomicin 0.062 | [3] -0.012 | [4] -0.032 | [5] -0.012 | rosiglitazone 0.012 | [6] -0.048 | [7] 0.201

ERLIN2 (UniProt O94905)
inactive: [1] 0.06 | volasertib -0.057 | [2] 0.054 | epoxomicin -0.034 | [3] -0.031 | [4] 0.01 | [5] -0.051 | rosiglitazone -0.01 | [6] 0.096 | [7] 0.008

CTSL (UniProt P07711)
inactive: [1] -0.124 | volasertib -0.247 | [2] -0.045 | epoxomicin 0.017 | [3] 0.014 | [4] 0.196 | [5] -0.074 | rosiglitazone -0.037 | [6] 0.019 | [7] -0.306

EXOC1 (UniProt Q9NV70)
inactive: [1] -0.219 | volasertib -0.44 | [2] 0.077 | epoxomicin -0.012 | [3] -0.081 | [4] 0.023 | [5] 0.084 | rosiglitazone 0.115 | [6] 0.1 | [7] -0.319

EGLN1 (UniProt Q9GZT9)
inactive: [1] 0.117 | volasertib -0.001 | [2] 0.048 | epoxomicin 0.078 | [3] -0.011 | [4] -0.004 | [5] 0.007 | rosiglitazone 0.035 | [6] -0.006 | [7] -0.052

ESYT1 isoform 2 (UniProt Q9BSJ8)
inactive: [1] 0.007 | volasertib -0.37 | [2] 0.099 | epoxomicin 0.026 | [3] -0.09 | [4] 0 | [5] 0.033 | rosiglitazone 0.045 | [6] 0.063 | [7] 0.115

DIAPH1 (UniProt O60610)
Chain of UniProt O60610 (O60610 whole entry, looked up): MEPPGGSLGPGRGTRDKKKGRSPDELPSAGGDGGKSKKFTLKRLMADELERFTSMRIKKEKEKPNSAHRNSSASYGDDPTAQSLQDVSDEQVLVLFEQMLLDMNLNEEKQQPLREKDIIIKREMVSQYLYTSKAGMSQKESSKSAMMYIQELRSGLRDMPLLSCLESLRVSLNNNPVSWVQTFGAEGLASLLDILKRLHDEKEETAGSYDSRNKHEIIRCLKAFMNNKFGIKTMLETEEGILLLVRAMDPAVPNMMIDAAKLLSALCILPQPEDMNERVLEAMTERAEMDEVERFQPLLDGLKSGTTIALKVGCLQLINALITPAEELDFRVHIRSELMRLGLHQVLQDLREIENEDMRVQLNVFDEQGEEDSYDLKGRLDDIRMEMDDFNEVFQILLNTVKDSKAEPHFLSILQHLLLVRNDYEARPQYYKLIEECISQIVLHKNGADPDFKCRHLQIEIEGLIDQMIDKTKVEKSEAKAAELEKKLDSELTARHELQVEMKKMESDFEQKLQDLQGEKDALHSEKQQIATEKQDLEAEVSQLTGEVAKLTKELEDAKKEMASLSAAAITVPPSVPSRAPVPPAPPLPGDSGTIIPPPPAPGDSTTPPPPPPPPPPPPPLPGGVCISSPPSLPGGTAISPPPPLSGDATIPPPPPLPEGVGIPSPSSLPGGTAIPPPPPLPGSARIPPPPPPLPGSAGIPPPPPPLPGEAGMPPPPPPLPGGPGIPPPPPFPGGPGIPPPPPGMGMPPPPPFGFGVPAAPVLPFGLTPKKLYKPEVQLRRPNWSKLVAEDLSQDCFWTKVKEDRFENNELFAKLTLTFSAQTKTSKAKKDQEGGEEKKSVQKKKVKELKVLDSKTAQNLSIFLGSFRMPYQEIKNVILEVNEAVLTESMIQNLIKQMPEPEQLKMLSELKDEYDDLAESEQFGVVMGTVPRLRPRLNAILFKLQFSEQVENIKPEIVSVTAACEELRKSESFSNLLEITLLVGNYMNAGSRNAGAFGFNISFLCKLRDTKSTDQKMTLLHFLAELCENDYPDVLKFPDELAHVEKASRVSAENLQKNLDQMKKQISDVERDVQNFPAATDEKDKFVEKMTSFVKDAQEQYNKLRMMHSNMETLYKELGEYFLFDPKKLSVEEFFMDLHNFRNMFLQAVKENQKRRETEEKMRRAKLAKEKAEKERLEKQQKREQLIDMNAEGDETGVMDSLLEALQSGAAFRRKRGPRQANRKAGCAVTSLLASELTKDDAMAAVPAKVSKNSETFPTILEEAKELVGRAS
inactive: [1] 0.012 | volasertib -0.211 | [2] 0.09 | epoxomicin -0.004 | [3] -0.061 | [4] 0.055 | [5] 0.053 | rosiglitazone 0.047 | [6] 0.168 | [7] -0.012

DBNL isoform 3 (UniProt Q9UJU6)
inactive: [1] -0.143 | [2] 0.031 | epoxomicin 0.012 | [3] -0.046 | [4] 0.007 | [5] 0.011 | rosiglitazone 0.095 | [6] -0.075 | [7] -0.109
active: volasertib -0.367

DCAF13 (UniProt Q9NV06)
inactive: [1] 0.134 | volasertib 0.26 | [2] 0.03 | epoxomicin -0.24 | [3] 0.038 | [4] 0.132 | [5] -0.166 | rosiglitazone -0.112 | [6] 0.195 | [7] 0.136

DHFR (UniProt P00374)
active: [7] 1.64
inactive: [1] 0.002 | volasertib -0.11 | [2] 0.088 | epoxomicin -0.013 | [3] -0.101 | [4] -0.077 | [5] 0.091 | rosiglitazone 0.046 | [6] 0.113

EXOC5 (UniProt O00471)
inactive: [1] -0.236 | [2] 0.093 | epoxomicin 0.041 | [3] -0.046 | [4] 0.022 | [5] 0.066 | rosiglitazone 0.044 | [6] 0.054 | [7] -0.215
active: volasertib -0.596

DDX4 (UniProt Q9NQI0)
Chain of UniProt Q9NQI0 (Q9NQI0 whole entry, looked up): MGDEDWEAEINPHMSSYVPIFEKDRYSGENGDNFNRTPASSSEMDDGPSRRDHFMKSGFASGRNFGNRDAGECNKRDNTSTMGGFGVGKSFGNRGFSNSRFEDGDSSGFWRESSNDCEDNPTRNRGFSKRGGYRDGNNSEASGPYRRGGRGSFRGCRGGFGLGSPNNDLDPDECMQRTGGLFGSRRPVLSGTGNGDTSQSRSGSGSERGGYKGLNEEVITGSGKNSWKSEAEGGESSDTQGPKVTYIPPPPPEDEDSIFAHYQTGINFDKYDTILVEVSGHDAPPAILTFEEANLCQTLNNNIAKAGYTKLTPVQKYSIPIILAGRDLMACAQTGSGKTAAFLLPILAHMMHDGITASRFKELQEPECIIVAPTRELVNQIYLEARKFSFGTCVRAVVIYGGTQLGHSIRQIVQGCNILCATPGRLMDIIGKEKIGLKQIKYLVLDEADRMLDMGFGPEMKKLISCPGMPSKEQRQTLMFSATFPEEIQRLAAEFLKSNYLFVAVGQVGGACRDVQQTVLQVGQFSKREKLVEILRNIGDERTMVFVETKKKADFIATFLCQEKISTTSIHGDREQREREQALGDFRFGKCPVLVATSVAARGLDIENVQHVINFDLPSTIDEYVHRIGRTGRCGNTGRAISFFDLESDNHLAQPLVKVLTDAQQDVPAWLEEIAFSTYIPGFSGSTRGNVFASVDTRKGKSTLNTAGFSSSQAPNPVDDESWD
inactive: [1] 0.139 | volasertib -0.006 | [2] 0.067 | epoxomicin -0.113 | [3] -0.223 | [4] 0.047 | [5] -0.414 | rosiglitazone 0.097 | [6] 0.025 | [7] -0.844

CYFIP1 (UniProt Q7L576)
Chain of UniProt Q7L576 (Q7L576 whole entry, looked up): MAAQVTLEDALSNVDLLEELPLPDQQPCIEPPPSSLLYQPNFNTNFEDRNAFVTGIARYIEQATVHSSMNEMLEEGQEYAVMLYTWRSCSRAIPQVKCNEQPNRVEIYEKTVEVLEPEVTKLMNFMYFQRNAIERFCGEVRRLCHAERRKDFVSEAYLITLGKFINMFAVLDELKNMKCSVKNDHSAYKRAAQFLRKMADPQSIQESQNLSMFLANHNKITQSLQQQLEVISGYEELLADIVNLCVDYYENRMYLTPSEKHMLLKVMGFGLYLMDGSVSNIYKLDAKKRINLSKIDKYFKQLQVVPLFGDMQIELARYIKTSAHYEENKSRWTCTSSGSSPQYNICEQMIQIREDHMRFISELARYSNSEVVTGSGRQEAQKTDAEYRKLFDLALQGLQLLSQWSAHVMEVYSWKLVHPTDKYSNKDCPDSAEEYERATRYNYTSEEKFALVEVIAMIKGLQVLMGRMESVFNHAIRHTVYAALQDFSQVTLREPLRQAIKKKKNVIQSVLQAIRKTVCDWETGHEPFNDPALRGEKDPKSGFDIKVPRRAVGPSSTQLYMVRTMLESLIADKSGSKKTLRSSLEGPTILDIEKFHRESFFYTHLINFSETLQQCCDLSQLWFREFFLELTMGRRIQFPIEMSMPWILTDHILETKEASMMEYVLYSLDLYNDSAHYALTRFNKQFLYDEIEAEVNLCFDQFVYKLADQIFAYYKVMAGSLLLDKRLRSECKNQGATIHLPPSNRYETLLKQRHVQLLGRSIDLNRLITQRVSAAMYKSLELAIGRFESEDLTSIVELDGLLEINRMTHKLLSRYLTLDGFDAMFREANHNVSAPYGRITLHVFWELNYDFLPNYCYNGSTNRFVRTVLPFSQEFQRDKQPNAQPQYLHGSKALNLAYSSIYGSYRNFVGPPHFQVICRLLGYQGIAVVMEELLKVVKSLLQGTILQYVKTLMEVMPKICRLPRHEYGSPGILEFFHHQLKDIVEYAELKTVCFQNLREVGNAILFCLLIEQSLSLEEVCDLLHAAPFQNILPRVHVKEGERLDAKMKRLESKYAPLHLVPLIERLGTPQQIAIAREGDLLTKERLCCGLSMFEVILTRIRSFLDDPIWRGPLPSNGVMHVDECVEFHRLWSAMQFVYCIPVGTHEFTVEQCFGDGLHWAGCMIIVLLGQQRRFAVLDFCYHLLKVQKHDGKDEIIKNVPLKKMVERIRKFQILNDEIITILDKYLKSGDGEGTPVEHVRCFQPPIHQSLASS
inactive: [1] -0.011 | [2] 0.046 | epoxomicin 0.02 | [3] -0.008 | [4] 0.011 | [5] 0.024 | rosiglitazone 0.045 | [6] 0.001 | [7] -0.034
active: volasertib -0.233

DCTN1 isoform 4 (UniProt Q14203)
inactive: [1] 0.01 | volasertib -0.1 | [2] 0.078 | epoxomicin 0.02 | [3] -0.157 | [4] -0.024 | [5] 0.052 | rosiglitazone 0.086 | [6] 0.149 | [7] -0.096

FAM207A (UniProt Q9NSI2)
active: [7] 0.418
inactive: [1] -0.085 | volasertib -0.165 | [2] 0.044 | epoxomicin -0.024 | [3] 0.025 | [4] 0.023 | [5] 0.05 | rosiglitazone 0.146 | [6] 0.168
